Assay [1] can be described thus: CEETOX_H295R_ESTRONE: CeeTox H295R High-throughput Steroidogenesis Assay for Estrone (AID 2283441).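 Note: estrone secreted into medium measured by LC-MS/MS after dansyl derivatization.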 The following applies: actives raise or lower the signal. A digest of the protocol: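 H295R cells prestimulated 48 h with 10 uM forskolin, then exposed 48 h to chemicals in 0.1% DMSO final; estrone in medium extracted with MTBE, dansyl-derivatized, quantified by HPLC-MS/MS; bidirectional fitting versus DMSO, viability by MTT.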

Assay [2] is described as follows: CEETOX_H295R_PROG: CeeTox H295R High-throughput Steroidogenesis Assay for Progesterone (PROG) (AID 2283442). The following applies: actives raise or lower the signal. A digest of the protocol: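 Progesterone secreted by human H295R cells was measured by LC-MS/MS following 48 h chemical exposure at 0.1% DMSO, preceded by 48 h forskolin (10 uM) stimulation. Same-well MTT viability; cytotoxic concentrations diluted 10- or 100-fold and retested.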

Assay [3] can be described thus: CEETOX_H295R_TESTO: CeeTox H295R High-throughput Steroidogenesis Assay for Testosterone (TESTO) (AID 2283457). The following applies: actives raise or lower the signal. Summed up: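 Testosterone secreted into the medium over 48 h by H295R cells (maximum passage 10) was quantified by LC-MS/MS after MTBE extraction. Fitted in both directions against DMSO, with concentrations diluted until MTT viability was ≥70%.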

Read-out in assay [4]: Tumor necrosis factor receptor superfamily member 6 (Homo sapiens) (UniProt P25445)
The experiment in a line: LTEA_HepaRG_FAS: Life Technologies and Expression Analysis (LTEA) Assay for Fas cell surface death receptor (FAS) using HepaRG (AID 2283447). The following applies: mRNA level, 48 h; actives raise or lower the signal. A digest of the protocol:
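Differentiated human HepaRG cells, pre-cultured 48 h, were exposed in duplicate for 48 h to 8-point half-log concentrations (top 100 uM, 0.5% DMSO) in serum-free induction medium; FAS mRNA measured by qRT-PCR, normalized to ACTB/GAPDH/POLR2A, bidirectional fit versus DMSO.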

Read-out in assay [5]: Fatty acid synthase (Homo sapiens) (UniProt P49327)
The experiment in a line: LTEA_HepaRG_FASN: Life Technologies and Expression Analysis (LTEA) Assay for Fatty Acid Synthase (FASN) using HepaRG (AID 2283448). The following applies: mRNA level, 48 h; actives raise or lower the signal. Summed up: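 FASN expression changes, up or down relative to 0.5% DMSO, were measured by qRT-PCR in human HepaRG cells after 48 h treatment with chemicals at eight concentrations (half-log steps from 100 uM).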

Read-out in assay [6]: Cyclin D2 (CCND2), CCND2 (gene 894)
As to the kind of experiment: LTEA_HepaRG_CCND2: Life Technologies and Expression Analysis (LTEA) Assay for Cyclin D2 (CCND2) using HepaRG (AID 2283449).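 Note: CCND2 transcript measured by TaqMan qRT-PCR and normalised to three housekeeping genes.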 The conditions noted are these: mRNA level, 48 h; actives raise or lower the signal. A digest of the protocol: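 Differentiated human HepaRG cells were exposed for 48 h in serum-free induction medium to eight half-log concentrations topping at 100 uM (0.5% DMSO vehicle). CCND2 mRNA was quantified by TaqMan qRT-PCR, normalised to ACTB, GAPDH and POLR2A, and fitted bidirectionally against DMSO.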

Read-out in assay [7]: Cyclin Dependent Kinase Inhibitor 1A (CDKN1A), CDKN1A (gene 1026)
The experiment in a line: LTEA_HepaRG_CDKN1A: Life Technologies and Expression Analysis (LTEA) Assay for Cyclin Dependent Kinase Inhibitor 1A (CDKN1A) using HepaRG (AID 2283450). The following applies: mRNA level, 48 h; actives raise or lower the signal. A digest of the protocol:
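Expression quantified by Fluidigm qRT-PCR with ACTB, GAPDH and POLR2A normalization, fitted bidirectionally against 0.5% DMSO. Cells: HepaRG, plated 48 h then treated 48 h in serum-free induction medium, top concentration 100 uM with half-log dilutions.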

Read-out in assay [8]: Cyclin D1 (CCND1), CCND1 (gene 595)
The experiment in a line: LTEA_HepaRG_CCND1: Life Technologies and Expression Analysis (LTEA) Assay for Cyclin D1 (CCND1) using HepaRG (AID 2283451). The following applies: mRNA level, 48 h; actives raise or lower the signal. Summed up:
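Expression of CCND1 was quantified by qRT-PCR on Fluidigm arrays using ACTB, GAPDH and POLR2A as reference genes. HepaRG cultures, plated 48 h beforehand, were dosed for 48 h at up to 100 uM (half-log, 8 points) in 0.5% DMSO.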

Read-out in assay [9]: catalase (CAT), CAT (gene 847)
The experiment in a line: LTEA_HepaRG_CAT: Life Technologies and Expression Analysis (LTEA) Assay for catalase (CAT) using HepaRG (AID 2283452). The conditions noted are these: mRNA level, 48 h; actives raise or lower the signal. Summed up:
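Differentiated HepaRG cells in serum-free induction medium were dosed 48 h in duplicate, eight half-log concentrations from 100 uM in 0.5% DMSO. Transcript measured by TaqMan qRT-PCR, normalised to ACTB/GAPDH/POLR2A, fitted bidirectionally against DMSO.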

Read-out in assay [10]: flavin-containing dimethylaniline monooxygenases 3 (FMO3), FMO3 (gene 2328)
The experiment in a line: LTEA_HepaRG_FMO3: Life Technologies and Expression Analysis (LTEA) Assay for flavin-containing dimethylaniline monooxygenases 3 (FMO3) using HepaRG (AID 2283453). The following applies: mRNA level, 48 h; actives raise or lower the signal. A digest of the protocol:
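Differentiated HepaRG cells in serum-free induction medium, exposed 48 h in duplicate to 8 half-log concentrations up to 100 uM in 0.5% DMSO. FMO3 mRNA by qRT-PCR, normalized to ACTB, GAPDH, POLR2A; bidirectional fit vs DMSO.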

Read-out in assay [11]: Cytochrome P450 (CYP1A1), CYP1A1 (gene 1543)
The experiment in a line: LTEA_HepaRG_CYP1A1: Life Technologies and Expression Analysis (LTEA) Assay for Cytochrome P450 (CYP1A1) using HepaRG (AID 2283454). The following applies: mRNA level, 48 h; actives raise or lower the signal. A digest of the protocol: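 CYP1A1 transcript levels measured by Fluidigm qRT-PCR against three housekeeping genes, 48 h after chemical dosing of human HepaRG cells (highest concentration 100 uM, half-log steps, 0.5% DMSO vehicle). Gain or loss of signal fitted relative to DMSO.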

Read-out in assay [12]: CFLAR gene, CFLAR (gene 8837)
The experiment in a line: LTEA_HepaRG_CFLAR: Life Technologies and Expression Analysis (LTEA) Assay for CFLAR gene using HepaRG (AID 2283455). The following applies: mRNA level, 48 h; actives raise or lower the signal. Summed up: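 HepaRG cells were plated for 48 h, switched to serum-free induction medium, then exposed in duplicate for 48 h to 8 concentrations (top 100 uM, half-log steps, 0.5% DMSO). CFLAR mRNA was measured by qRT-PCR, normalized to ACTB, GAPDH and POLR2A.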

Read-out in assay [13]: Forkhead box O1 (FOXO1), FOXO1 (gene 2308)
The experiment in a line: LTEA_HepaRG_FOXO1: Life Technologies and Expression Analysis (LTEA) Assay for Forkhead box O1 (FOXO1) using HepaRG (AID 2283456). The following applies: mRNA level, 48 h; actives raise or lower the signal. A digest of the protocol:
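Differentiated human HepaRG cells in serum-free induction medium were exposed in duplicate for 48 h to eight half-log concentrations (top 100 uM, 0.5% DMSO). FOXO1 mRNA was measured by TaqMan qRT-PCR, normalised to ACTB, GAPDH and POLR2A, and fitted bidirectionally against DMSO.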

Read-out in assay [14]: growth arrest and DNA damage 45 (GADD45A), GADD45A (gene 1647)
The experiment in a line: LTEA_HepaRG_GADD45A: Life Technologies and Expression Analysis (LTEA) Assay for growth arrest and DNA damage 45 (GADD45A) using HepaRG (AID 2283458). The following applies: mRNA level, 48 h; actives raise or lower the signal. A digest of the protocol: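 Cells plated and cultured 48 h, switched to serum-free induction medium, then dosed for 48 h (100 uM top, half-log dilutions, 0.5% DMSO). RNA was isolated and transcript measured by Fluidigm qRT-PCR.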

Read-out in assay [15]: Forkhead box O3 (FOXO3), FOXO3 (gene 2309)
As to the kind of experiment: LTEA_HepaRG_FOXO3: Life Technologies and Expression Analysis (LTEA) Assay for Forkhead box O3 (FOXO3) using HepaRG (AID 2283459). The conditions noted are these: mRNA level, 48 h; actives raise or lower the signal. Summed up:
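Differentiated human HepaRG cells in serum-free induction medium were exposed in duplicate for 48 h to eight half-log concentrations up to 100 uM in 0.5% DMSO. FOXO3 mRNA was quantified by qRT-PCR, normalized to ACTB, GAPDH and POLR2A, with bidirectional fitting versus DMSO.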

Read-out in assay [16]: ABC Transporter (ABCB1), ABCB1 (gene 5243)
As to the kind of experiment: LTEA_HepaRG_ABCB1: Life Technologies and Expression Analysis (LTEA) Assay for ABC Transporter (ABCB1) using HepaRG (AID 2283460). The following applies: mRNA level, 48 h; actives raise or lower the signal. A digest of the protocol:
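Differentiated human HepaRG cells, plated 48 h then switched to serum-free induction medium, were exposed in duplicate to eight half-log concentrations up to 100 uM in 0.5% DMSO for 48 h. ABCB1 mRNA was measured by TaqMan qRT-PCR, normalized to ACTB/GAPDH/POLR2A.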

Read-out in assay [17]: growth arrest and DNA damage 45 (GADD45B), GADD45B (gene 4616)
The experiment in a line: LTEA_HepaRG_GADD45B: Life Technologies and Expression Analysis (LTEA) Assay for growth arrest and DNA damage 45 (GADD45B) using HepaRG (AID 2283461). The conditions noted are these: mRNA level, 48 h; actives raise or lower the signal. A digest of the protocol:
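Transcript level quantified by Fluidigm TaqMan qRT-PCR with three housekeeping genes for normalization, analyzed for up- or down-regulation against 0.5% DMSO. HepaRG cultures dosed 48 h at eight half-log concentrations up to 100 uM, duplicates.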

Read-out in assay [18]: ABC Transporter (ABCC3), ABCC3 (gene 8714)
As to the kind of experiment: LTEA_HepaRG_ABCC3: Life Technologies and Expression Analysis (LTEA) Assay for ABC Transporter (ABCC3) using HepaRG (AID 2283462). The following applies: mRNA level, 48 h; actives raise or lower the signal. A digest of the protocol:
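Transcript level by TaqMan qRT-PCR, normalised to three housekeeping genes, fitted in both directions relative to vehicle. Chemicals tested in duplicate at eight half-log concentrations up to 100 uM for 48 h on HepaRG cells (0.5% DMSO).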

Read-out in assay [19]: ABC Transporter (ABCC2), ABCC2 (gene 1244)
The experiment in a line: LTEA_HepaRG_ABCC2: Life Technologies and Expression Analysis (LTEA) Assay for ABC Transporter (ABCC2) using HepaRG (AID 2283464). The conditions noted are these: mRNA level, 48 h; actives raise or lower the signal. A digest of the protocol:
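Endpoint is ABCC2 transcript level from qRT-PCR, normalized to three housekeeping genes and fitted bidirectionally relative to DMSO. Human HepaRG cells received test chemical for 48 h at up to 100 uM (8 points, half-log steps, 0.5% DMSO), duplicate wells.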

Read-out in assay [20]: ATP-citrate lyase (ACLY), ACLY (gene 47)
As to the kind of experiment: LTEA_HepaRG_ACLY: Life Technologies and Expression Analysis (LTEA) Assay for ATP-citrate lyase (ACLY) using HepaRG (AID 2283466). The conditions noted are these: mRNA level, 48 h; actives raise or lower the signal. Summed up: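 Differentiated human HepaRG cells in serum-free induction medium exposed 48 h, in duplicate, to eight half-log concentrations from 100 uM top in 0.5% DMSO; ACLY mRNA measured by qRT-PCR, normalized to ACTB, GAPDH, POLR2A, fitted bidirectionally versus DMSO.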

The source made the active and inactive calls. Rule for the calls: active = hit-call score of the fitted dose curve at least 0.9, where 1 is the maximum; inactive = score below 0.9.

Usually AC50 stands for the midpoint of the concentration-response curve, whichever way the signal moves.

Fatty acid synthase (Homo sapiens), sequence (P49327 whole entry, looked up): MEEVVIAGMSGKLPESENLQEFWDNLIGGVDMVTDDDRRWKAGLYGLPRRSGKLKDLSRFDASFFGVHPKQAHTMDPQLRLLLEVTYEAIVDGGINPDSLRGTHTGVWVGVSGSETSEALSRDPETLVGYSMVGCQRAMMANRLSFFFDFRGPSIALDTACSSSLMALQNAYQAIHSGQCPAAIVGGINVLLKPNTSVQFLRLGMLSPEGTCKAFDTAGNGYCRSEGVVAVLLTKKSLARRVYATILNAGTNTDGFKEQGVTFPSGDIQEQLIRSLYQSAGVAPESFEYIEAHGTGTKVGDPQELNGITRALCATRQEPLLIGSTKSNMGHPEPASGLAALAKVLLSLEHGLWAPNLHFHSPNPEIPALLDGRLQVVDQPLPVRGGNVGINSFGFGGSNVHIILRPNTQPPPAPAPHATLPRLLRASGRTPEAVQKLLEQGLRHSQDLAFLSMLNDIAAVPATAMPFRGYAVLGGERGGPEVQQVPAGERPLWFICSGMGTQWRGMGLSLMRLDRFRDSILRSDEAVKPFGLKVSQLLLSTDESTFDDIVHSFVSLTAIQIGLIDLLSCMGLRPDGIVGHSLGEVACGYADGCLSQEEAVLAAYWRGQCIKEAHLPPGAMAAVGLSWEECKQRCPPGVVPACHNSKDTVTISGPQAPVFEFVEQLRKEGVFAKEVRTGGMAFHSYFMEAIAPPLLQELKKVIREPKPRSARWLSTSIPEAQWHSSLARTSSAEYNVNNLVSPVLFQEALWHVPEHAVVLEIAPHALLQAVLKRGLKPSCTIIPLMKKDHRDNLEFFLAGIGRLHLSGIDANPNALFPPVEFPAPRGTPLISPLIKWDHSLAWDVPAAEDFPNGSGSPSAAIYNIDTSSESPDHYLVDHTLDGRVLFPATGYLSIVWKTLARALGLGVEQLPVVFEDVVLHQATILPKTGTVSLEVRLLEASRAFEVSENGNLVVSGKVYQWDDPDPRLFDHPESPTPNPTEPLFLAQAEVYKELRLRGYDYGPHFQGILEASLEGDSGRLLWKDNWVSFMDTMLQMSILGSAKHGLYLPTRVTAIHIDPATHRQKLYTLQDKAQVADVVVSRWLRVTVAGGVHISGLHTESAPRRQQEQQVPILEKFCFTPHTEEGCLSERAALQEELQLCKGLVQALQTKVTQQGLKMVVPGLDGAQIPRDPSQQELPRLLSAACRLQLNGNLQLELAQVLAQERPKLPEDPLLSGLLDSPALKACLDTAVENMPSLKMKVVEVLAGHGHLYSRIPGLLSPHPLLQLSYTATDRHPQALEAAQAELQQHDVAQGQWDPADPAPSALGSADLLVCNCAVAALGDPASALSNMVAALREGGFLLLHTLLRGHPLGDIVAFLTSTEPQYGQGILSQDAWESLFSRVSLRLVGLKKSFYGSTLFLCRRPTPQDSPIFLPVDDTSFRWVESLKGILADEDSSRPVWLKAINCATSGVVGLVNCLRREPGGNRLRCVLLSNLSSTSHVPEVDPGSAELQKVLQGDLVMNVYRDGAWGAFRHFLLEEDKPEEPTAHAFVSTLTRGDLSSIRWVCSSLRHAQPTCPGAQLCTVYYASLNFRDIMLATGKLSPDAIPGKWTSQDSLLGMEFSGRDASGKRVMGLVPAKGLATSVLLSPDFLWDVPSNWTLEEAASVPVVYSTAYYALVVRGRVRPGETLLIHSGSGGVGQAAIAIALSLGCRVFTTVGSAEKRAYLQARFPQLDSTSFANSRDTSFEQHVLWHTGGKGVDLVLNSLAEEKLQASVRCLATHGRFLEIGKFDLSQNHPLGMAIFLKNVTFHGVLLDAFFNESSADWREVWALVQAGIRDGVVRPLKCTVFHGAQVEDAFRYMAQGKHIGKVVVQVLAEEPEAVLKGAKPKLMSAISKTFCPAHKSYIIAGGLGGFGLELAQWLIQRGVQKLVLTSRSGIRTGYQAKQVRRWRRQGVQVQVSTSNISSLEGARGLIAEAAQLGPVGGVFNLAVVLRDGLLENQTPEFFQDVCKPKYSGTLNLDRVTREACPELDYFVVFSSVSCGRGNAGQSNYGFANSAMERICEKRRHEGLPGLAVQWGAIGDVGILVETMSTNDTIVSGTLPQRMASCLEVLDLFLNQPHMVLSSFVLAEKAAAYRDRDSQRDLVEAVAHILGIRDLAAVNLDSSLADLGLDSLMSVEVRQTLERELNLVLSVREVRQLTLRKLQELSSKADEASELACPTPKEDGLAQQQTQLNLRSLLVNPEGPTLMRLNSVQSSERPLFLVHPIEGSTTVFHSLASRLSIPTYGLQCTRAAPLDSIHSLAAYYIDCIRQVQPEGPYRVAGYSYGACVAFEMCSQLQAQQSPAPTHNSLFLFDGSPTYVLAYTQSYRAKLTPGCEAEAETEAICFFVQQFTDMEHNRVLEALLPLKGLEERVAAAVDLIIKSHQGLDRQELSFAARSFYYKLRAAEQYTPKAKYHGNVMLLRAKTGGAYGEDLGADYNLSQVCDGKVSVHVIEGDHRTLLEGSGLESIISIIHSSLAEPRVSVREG

For `CC(C)CCOCCC(C)C`, the molecule was called inactive in [1], in assay [2] and in [3].
Consider `C[C@]12CC[C@@H]3c4ccc(O)cc4CC[C@H]3[C@@H]1C[C@@H](O)[C@@H]2O`, for which the molecule was called inactive in assay [2].
For `OCC(CO)(CBr)CBr`, the molecule was classed as inactive in [4], in assay [5], in assay [6], in assay [7], in assay [8] and in [9]. Moreover, the molecule was classed as inactive in [10], in assay [11], in assay [12], in assay [13], in assay [14] and in [15]. Further, the outcome in [16], in assay [17], in [18], in assay [19] and in [20] was inactive.
Consider `O=C(CCCN1CCC(O)(c2ccc(Cl)cc2)CC1)c1ccc(F)cc1`, for which the AC50 in assay [4] is 85.8 µM (active); in [5] it was 9.92 µM (active); in [7] it was 79.9 µM (active); in [9] it was 68.4 µM (active); in assay [10], 73.7 µM (active); in [11], 12.4 µM (active). Further, the AC50 in assay [13] was 81.2 µM (active); in assay [14], 75 µM (active); in assay [16], 85.6 µM (active); in assay [18], 50 µM (active); in [19], 80.7 µM (active); in [20], 32 µM (active). The call in assay [8], in [12], in assay [15] and in [17] was inactive.
Consider `CC(=O)Nc1ccc(O)cc1`, for which the call in assay [4], in assay [5], in assay [6], in assay [7], in [8] and in [9] was inactive. Besides, the call in assay [10], in assay [12], in assay [13], in [14], in [15] and in assay [16] was inactive. Besides, the outcome in assay [17], in assay [18], in assay [19] and in assay [20] was inactive. Further, in [11], the half-maximal activity concentration (AC50) is 50 µM (active).
With `CCCCCC(C)OC(=O)COc1ccc(Cl)c2cccnc12` (centres undefined), in [2], the molecule was called inactive.
For the molecule `CCCCC(CC)C(=O)O` (centres undefined), the result in assay [4], in assay [5], in assay [7], in assay [8], in assay [9] and in [12] was inactive. Moreover, the molecule was classed as inactive in assay [14], in assay [15], in [16], in assay [17], in assay [18] and in assay [19]. In assay [20], the result was inactive. In addition, the AC50 in assay [11] was 50 µM (active).
